From PubChem BioAssay (Tox21)
Results filed as inconclusive are left out. A call without a number means that no potency is given here. A number with no mark means an inactive call. Active and inactive are the calls of the source. Unless noted, the call rests on the fitted dose curve; in most records, active means well fitted curve in the direction sought with a large enough effect in the repeat runs; inconclusive means weak or mixed curves; inactive means no such curve, though single readings can be large; an effect the other way counts as inactive or inconclusive.

What was measured:
[1] = qHTS assay to identify small molecule antagonists of the thyroid receptor (TR) signaling pathway - cell viability counter screen (AID 743064); further: nearly all actives have a fitted effect of over 50% in size; further: potency means the concentration at half of the fitted maximal effect
Method in brief: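 Same-well viability check: GH3.TRE-Luc cells stimulated with 1 nM T3 alongside test compound for 23.5 h, followed by CellTiter-Fluor fluorescence.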

[2] = qHTS assay to identify small molecule antagonists of the thyroid receptor (TR) signaling pathway (AID 743065); further: nearly all actives have a fitted effect of over 55% in size; further: potency means the concentration at half of the fitted maximal effect
Method in brief: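 Antagonism measured as loss of luciferase signal in GH3 cells stably carrying a TRE-luciferase reporter, co-treated with compound and T3 (1 nM final) for 23.5 h at 37 C. Viability was read in the same well by CellTiter-Fluor.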

[3] = tested on: thyroid hormone receptor (rat, GH3 cells); assay: qHTS assay to identify small molecule agonists of the thyroid receptor (TR) signaling pathway (AID 743066; calls by dose curve)
[4] = qHTS assay to identify small molecule antagonists of the estrogen receptor alpha (ER-alpha) signaling pathway - cell viability counter screen (AID 743074; calls by dose curve;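 further: HEK293 cells carrying ER-alpha-UAS-bla reporter stimulated with 17beta-estradiol; nearly all actives have a fitted effect of over 45% in size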; further: potency means the concentration at half of the fitted maximal effect)
[5] = qHTS assay to identify small molecule antagonists of the estrogen receptor alpha (ER-alpha) signaling pathway using the BG1 cell line - cell viability counter screen (AID 743081);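 further: compound given together with 17beta-estradiol as the ER stimulus; nearly all actives have a fitted effect of over 45% in size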; further: potency means the concentration at half of the fitted maximal effect
[6] = qHTS assay to identify small molecule that activate the aryl hydrocarbon receptor (AhR) signaling pathway - cell viability counter screen (AID 743086); further: nearly all actives have a fitted effect of over 45% in size; further: potency means the concentration at half of the fitted maximal effect
Method in brief: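 Cytotoxicity counter screen: CellTiter-Fluor signal (30 min, 37 C) in 4000 HepG2 cells/well carrying the DRE-luciferase reporter, following 24 h compound exposure at 37 C.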

[7] = qHTS assay to identify small molecule phospholipidosis (PLD) inducers (AID 1259344; active means well fitted curve in the direction sought with a large enough effect; an effect the other way counts as inactive or inconclusive)
Method in brief: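 Phospholipid accumulation was scored by imaging: fixed, Hoechst-counterstained HepG2 cells stained with LipidTOX Red after 24 h compound exposure at 37 C. Read-outs were pit count and pit intensity per well or per cell, with amiodarone and DMSO controls.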

[8] = target: Nuclear receptor subfamily 1 group I member 2 (Rattus norvegicus) (UniProt Q9R1A7); assay: Rat pregnane X receptor (rPXR) activation by small molecules, qHTS assay (AID 1346983); conditions: rPXR luciferase reporter cells, One-Glo luminescence, 24 h; max activation: stronger effect = higher value; further: nearly all actives have a fitted effect of over 20% in size
Method in brief: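 Luminescent readout (One-Glo luciferase, 30 min room temperature) followed 24 hr compound treatment at 37 C of rPXR cells plated 2,000 per well and preincubated 5hr; qHTS format with compounds delivered in DMSO.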

[9] = target: Nuclear receptor subfamily 1 group I member 2 (Homo sapiens) (UniProt O75469); assay: CYP3A4 induction through human pregnane X receptor (PXR) by small molecules, qHTS assay (AID 1346984); further: nearly all actives have a fitted effect of over 40% in size; further: potency means the concentration at half of the fitted maximal effect
Method in brief: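 Human PXR activation is tracked via CYP3A4 promoter-luciferase in DPX-2 (HepG2) cells. Compounds treat cells for 24hr at 37C, and luminescence is read after One-Glo.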

[10] = target: Nuclear receptor subfamily 1 group I member 2 (Homo sapiens) (UniProt O75469); assay: Human pregnane X receptor (PXR) activation by small molecules, qHTS assay (AID 1346985); further: nearly all actives have a fitted effect of over 40% in size; further: potency means the concentration at half of the fitted maximal effect
Method in brief: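 DPX-2 cells (HepG2 co-transfected with a PXR response element and a CYP3A4-promoter luciferase construct) were seeded at 2,000 per well, rested 5 hr at 37C, then exposed to DMSO-dissolved compounds for 24 hr. Activation was read as luciferase luminescence.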

Aromatase (Homo sapiens) = Aromatase (Homo sapiens) (UniProt P11511); assay: qHTS assay to identify aromatase inhibitors (AID 743083); further: nearly all actives have a fitted effect of over 55% in size; further: potency means the concentration at half of the fitted maximal effect
[11] = qHTS assay to identify aromatase inhibitors - cell viability counter screen (AID 743084);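 further: cells stimulated with testosterone during compound exposure; nearly all actives have a fitted effect of over 55% in size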; further: potency means the concentration at half of the fitted maximal effect
[12] = target: Aryl hydrocarbon receptor (Homo sapiens) (UniProt P35869); assay: qHTS assay to identify small molecule that activate the aryl hydrocarbon receptor (AhR) signaling pathway (AID 743085);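 further: HG2L7.5c1 human HepG2 liver cells with stably integrated DRE-driven firefly reporter; nearly all actives have a fitted effect of over 15% in size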
Method in brief: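 Reporter assay in engineered HepG2 line HG2L7.5c1, whose plasmid carries twenty dioxin responsive elements upstream of firefly luciferase. Treatment lasted 24 h at 37C; ONE-Glo luminescence gauged induction.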

[13] = target: Peroxisome proliferator-activated receptor gamma (Homo sapiens) (UniProt P37231); assay: qHTS assay to identify small molecule agonists of the peroxisome proliferator-activated receptor gamma (PPARg) signaling pathway (AID 743094; active means well fitted activation curve with a large enough effect in the signal ratio in the repeat runs, not every such curve was filed as active; the % refers to the signal ratio)
Method in brief: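 Cell-based bla reporter, HEK293H background, PPARg-driven UAS. Pre-incubation 5 h, 37C, 5% CO2. Compound 17 h, 37C. Substrate 1 h RT; fluorescence.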

[14] = target: Estrogen receptor (Homo sapiens) (UniProt P03372); assay: qHTS assay to identify small molecule antagonists of the estrogen receptor alpha (ER-alpha) signaling pathway (AID 743069; active means well fitted curve in the direction sought with a large enough effect in the signal ratio in the repeat runs, not every such curve was filed as active; the % refers to the signal ratio)
Method in brief: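 Antagonist mode: compounds in DMSO were co-added with 17beta-estradiol to ER-alpha-bla HEK293 cells (2% charcoal-stripped serum) and left 18 h at 37C. Reporter inhibition was measured as FRET fluorescence after 2 h LiveBLAzer substrate at room temperature.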

[15] = target: Estrogen receptor (Homo sapiens) (UniProt P03372); assay: qHTS assay to identify small molecule agonists of the estrogen receptor alpha (ER-alpha) signaling pathway (AID 743075; calls by dose curve;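 further: HEK293 GripTite cells with ER-alpha and UAS-driven beta-lactamase reporter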)
[16] = target: Estrogen receptor (Homo sapiens) (UniProt P03372); assay: qHTS assay to identify small molecule agonists of the estrogen receptor alpha (ER-alpha) signaling pathway using the BG1 cell line (AID 743079); conditions: BG1Luc4E2 cells, ERE-luciferase agonist, 22 h; activation: at 70.3 µM (top of the series); further: nearly all actives have a fitted effect of over 20% in size
[17] = qHTS assay to identify small molecule antagonists of the estrogen receptor alpha (ER-alpha) signaling pathway using the BG1 cell line (AID 743080; calls by dose curve;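 further: BG1 cells stimulated with 17beta-estradiol alongside compound; nearly all actives have a fitted effect of over 25% in size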; further: potency means the concentration at half of the fitted maximal effect)
Method in brief: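 Endogenous full-length ER-alpha in BG1-Luc-4E2 cells drives a stably integrated 4×ERE luciferase gene; compounds were tested against 17beta-estradiol over 21.5 h, with luminescence and multiplexed viability fluorescence recorded.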

Sequence of Aromatase (Homo sapiens) (P11511 whole entry, looked up): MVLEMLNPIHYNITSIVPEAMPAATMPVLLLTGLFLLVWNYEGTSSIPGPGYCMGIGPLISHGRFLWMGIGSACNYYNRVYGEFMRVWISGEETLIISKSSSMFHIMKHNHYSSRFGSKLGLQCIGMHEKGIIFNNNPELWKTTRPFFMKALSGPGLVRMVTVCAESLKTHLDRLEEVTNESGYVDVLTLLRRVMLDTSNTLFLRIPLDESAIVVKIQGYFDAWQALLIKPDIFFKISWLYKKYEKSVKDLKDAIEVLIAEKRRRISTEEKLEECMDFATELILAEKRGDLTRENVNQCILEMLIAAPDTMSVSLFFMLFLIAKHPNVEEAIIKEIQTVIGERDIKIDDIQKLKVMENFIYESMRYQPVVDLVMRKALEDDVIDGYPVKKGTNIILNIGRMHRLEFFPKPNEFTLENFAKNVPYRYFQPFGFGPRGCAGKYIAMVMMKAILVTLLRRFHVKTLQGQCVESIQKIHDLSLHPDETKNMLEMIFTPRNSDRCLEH
Sequence of Nuclear receptor subfamily 1 group I member 2 (Rattus norvegicus) (Q9R1A7 whole entry, looked up): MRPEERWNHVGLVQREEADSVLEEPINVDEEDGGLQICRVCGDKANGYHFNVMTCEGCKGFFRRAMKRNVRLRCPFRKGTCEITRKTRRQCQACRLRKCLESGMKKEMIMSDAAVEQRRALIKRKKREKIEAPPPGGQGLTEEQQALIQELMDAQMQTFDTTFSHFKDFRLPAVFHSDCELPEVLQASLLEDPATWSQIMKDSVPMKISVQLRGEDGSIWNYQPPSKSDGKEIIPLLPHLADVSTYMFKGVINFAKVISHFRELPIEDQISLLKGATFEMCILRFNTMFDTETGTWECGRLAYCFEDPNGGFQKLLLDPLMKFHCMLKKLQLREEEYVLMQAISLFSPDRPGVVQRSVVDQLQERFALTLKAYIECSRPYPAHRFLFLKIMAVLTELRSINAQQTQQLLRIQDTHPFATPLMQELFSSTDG
Sequence of Aryl hydrocarbon receptor (Homo sapiens) (P35869 whole entry, looked up): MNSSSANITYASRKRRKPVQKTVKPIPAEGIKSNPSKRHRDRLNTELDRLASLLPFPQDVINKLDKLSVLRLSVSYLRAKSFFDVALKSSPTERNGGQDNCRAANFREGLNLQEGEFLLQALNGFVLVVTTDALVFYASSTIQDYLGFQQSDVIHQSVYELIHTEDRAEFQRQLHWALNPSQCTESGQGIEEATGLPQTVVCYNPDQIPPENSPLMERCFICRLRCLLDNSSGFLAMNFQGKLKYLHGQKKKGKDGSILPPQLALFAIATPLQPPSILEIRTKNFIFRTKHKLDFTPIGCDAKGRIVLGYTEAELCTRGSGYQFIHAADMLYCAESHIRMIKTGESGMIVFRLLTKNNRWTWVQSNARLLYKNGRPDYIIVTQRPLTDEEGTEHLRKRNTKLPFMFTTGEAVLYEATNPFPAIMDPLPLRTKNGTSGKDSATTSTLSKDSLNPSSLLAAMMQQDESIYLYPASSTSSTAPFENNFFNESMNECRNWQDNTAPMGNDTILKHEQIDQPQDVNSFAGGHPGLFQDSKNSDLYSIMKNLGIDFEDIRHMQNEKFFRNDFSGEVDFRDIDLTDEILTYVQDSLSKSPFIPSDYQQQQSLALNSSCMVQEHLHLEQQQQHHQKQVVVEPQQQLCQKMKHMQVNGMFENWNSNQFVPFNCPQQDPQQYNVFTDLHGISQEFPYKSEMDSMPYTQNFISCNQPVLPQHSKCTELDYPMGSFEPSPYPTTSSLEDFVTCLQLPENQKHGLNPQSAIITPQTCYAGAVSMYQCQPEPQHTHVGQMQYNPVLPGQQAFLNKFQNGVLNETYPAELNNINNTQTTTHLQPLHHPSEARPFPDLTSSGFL
Sequence of Peroxisome proliferator-activated receptor gamma (Homo sapiens) (P37231 whole entry, looked up): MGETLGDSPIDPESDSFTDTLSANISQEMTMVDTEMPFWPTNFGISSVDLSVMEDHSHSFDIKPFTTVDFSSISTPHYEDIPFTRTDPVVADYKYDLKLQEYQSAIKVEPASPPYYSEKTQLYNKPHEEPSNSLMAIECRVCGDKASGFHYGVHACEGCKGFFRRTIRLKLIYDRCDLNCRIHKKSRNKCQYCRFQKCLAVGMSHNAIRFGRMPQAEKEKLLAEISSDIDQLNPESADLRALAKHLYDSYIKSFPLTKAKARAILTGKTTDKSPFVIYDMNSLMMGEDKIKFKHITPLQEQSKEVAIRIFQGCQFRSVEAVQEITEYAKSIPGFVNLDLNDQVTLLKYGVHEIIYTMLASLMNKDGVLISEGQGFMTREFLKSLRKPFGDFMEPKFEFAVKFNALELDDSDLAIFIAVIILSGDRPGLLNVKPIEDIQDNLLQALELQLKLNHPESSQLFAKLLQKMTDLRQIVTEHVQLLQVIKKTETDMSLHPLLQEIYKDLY
Sequence of Estrogen receptor (Homo sapiens) (P03372 whole entry, looked up): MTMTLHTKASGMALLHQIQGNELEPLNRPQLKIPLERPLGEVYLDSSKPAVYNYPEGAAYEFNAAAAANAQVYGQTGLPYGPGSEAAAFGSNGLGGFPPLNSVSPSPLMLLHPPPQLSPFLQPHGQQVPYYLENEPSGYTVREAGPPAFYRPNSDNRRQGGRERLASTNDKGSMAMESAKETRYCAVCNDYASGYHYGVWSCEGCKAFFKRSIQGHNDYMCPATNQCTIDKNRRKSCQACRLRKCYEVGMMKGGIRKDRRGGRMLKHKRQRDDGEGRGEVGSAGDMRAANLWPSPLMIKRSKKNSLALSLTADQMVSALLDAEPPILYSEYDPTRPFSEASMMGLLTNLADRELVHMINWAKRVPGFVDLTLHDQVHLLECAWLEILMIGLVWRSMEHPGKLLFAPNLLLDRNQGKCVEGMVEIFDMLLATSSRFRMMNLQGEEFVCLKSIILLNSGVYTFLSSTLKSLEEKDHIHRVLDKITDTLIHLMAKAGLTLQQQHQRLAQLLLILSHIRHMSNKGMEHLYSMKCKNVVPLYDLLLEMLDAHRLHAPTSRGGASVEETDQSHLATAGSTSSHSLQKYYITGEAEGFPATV

## Nc1nc(=O)n([C@@H]2CS[C@H](CO)O2)cc1F
[1]
  Potency: inactive
[2]
  Potency: inactive
[3]
  Potency: inactive
[4]
  Potency: inactive
[5]
  Potency: inactive
[6]
  Potency: inactive
[7]
  Potency: inactive
[8]
  max activation: 2.33%
[9]
  Potency: inactive
[10]
  Potency: inactive

## CO[C@@]1(NC(=O)C2SC(=C(C(N)=O)C(=O)O)S2)C(=O)N2C(C(=O)O)=C(CSc3nnnn3C)CS[C@@H]21 (stereo partly specified)
[1]
  Potency: inactive
[2]
  Potency: inactive
[3]
  Potency: inactive
[4]
  Potency: inactive
[5]
  Potency: inactive
Aromatase (Homo sapiens)
  Potency: inactive
[11]
  Potency: inactive
[12]
  Potency: inactive
[13]
  Potency: inactive
[7]
  Potency: inactive
[8]
  max activation: -1.7%
[9]
  Potency: inactive
[10]
  Potency: inactive

## c1ccc2cc(C3=NCCN3)ccc2c1
[1]
  Potency: inactive
[3]
  Potency: inactive
[14]
  Potency: inactive
[4]
  Potency: inactive
[15]
  Potency: inactive
[16]
  Potency: inactive
[5]
  Potency: inactive
Aromatase (Homo sapiens)
  Potency: inactive
[11]
  Potency: inactive
[6]
  Potency: inactive
[7]
  Potency: inactive
[8]
  max activation: -0.34%
[9]
  Potency: inactive
[10]
  Potency: inactive

## CC(=O)Oc1cc(C)c(OC(C)=O)c2ccccc12
[1]
  Potency: 26.6 µM (active)
[2]
  Potency: 23.7 µM (active)
[4]
  Potency: inactive
[15]
  Potency: inactive
[17]
  Potency: inactive
[5]
  Potency: inactive
Aromatase (Homo sapiens)
  Potency: 26.6 µM (active)
[11]
  Potency: inactive
[6]
  Potency: inactive
[7]
  Potency: inactive
[8]
  max activation: 0.757%
[9]
  Potency: 12.6 µM (active)
[10]
  Potency: inactive

## CC(C)CCC[C@@H](C)[C@H]1CC(=O)C2=C3CC[C@H]4C[C@@H](O)CC[C@]4(C)[C@H]3CC[C@@]21C
[1]
  Potency: inactive
[3]
  Potency: inactive
[15]
  Potency: inactive
[16]
  Potency: inactive
[5]
  Potency: inactive
Aromatase (Homo sapiens)
  Potency: inactive
[11]
  Potency: inactive
[12]
  Potency: inactive
[6]
  Potency: inactive
[13]
  Potency: inactive
[7]
  Potency: inactive
[8]
  max activation: -2.36%
[9]
  Potency: inactive
[10]
  Potency: inactive

## C=C1CC[C@H](O)CC1=C/C=C1\CCC[C@]2(C)[C@@H]([C@H](C)CCCC(C)(C)O)CC[C@@H]12
[1]
  Potency: 11.9 µM (active)
[2]
  Potency: 6.68 µM (active)
[4]
  Potency: 23.9 µM (active)
[15]
  Potency: inactive
[5]
  Potency: inactive
Aromatase (Homo sapiens)
  Potency: inactive
[11]
  Potency: inactive
[6]
  Potency: inactive
[7]
  Potency: inactive
[8]
  max activation: -20.1%
[9]
  Potency: inactive
[10]
  Potency: inactive

## C=CC1=C(C)C2=CC3=NC(=C(CC(=O)[O-])C4=NC(=C(C)C4=C([O-])[O-])C=c4[n-]c(c(C)c4CC)=CC1=N2)C(CCC(=O)[O-])C3C.[Cu+2].[Na+].[Na+].[Na+] (stereo unspecified)
[1]
  Potency: 26.6 µM (active)
[3]
  Potency: inactive
[14]
  Potency: inactive
[4]
  Potency: inactive
[15]
  Potency: inactive
[16]
  Potency: inactive
[5]
  Potency: 29.8 µM (active)
Aromatase (Homo sapiens)
  Potency: inactive
[11]
  Potency: 23.7 µM (active)
[6]
  Potency: 23.7 µM (active)
[7]
  Potency: inactive
[8]
  max activation: -0.69%
[9]
  Potency: inactive
[10]
  Potency: inactive

## CCN(CC)CCC(=O)N1c2ccccc2Sc2ccc(C(F)(F)F)cc21
[1]
  Potency: 13.3 µM (active)
[2]
  Potency: 26.6 µM (active)
[4]
  Potency: inactive
[15]
  Potency: inactive
[17]
  Potency: inactive
[5]
  Potency: inactive
Aromatase (Homo sapiens)
  Potency: inactive
[11]
  Potency: inactive
[12]
  Potency: inactive
[13]
  Potency: inactive
[7]
  Potency: inactive
[8]
  max activation: -1.59%
[9]
  Potency: 1 µM (active)
[10]
  Potency: 6.31 µM (active)

## O=C(O)C1CCCN1 (stereo unspecified)
[1]
  Potency: inactive
[2]
  Potency: inactive
[3]
  Potency: inactive
[5]
  Potency: inactive
Aromatase (Homo sapiens)
  Potency: inactive
[11]
  Potency: inactive
[6]
  Potency: inactive
[7]
  Potency: inactive
[8]
  max activation: -0.193%
[9]
  Potency: inactive
[10]
  Potency: inactive

## CC1=C(/C=C/C(C)=C/C=C/C(C)=C/C(=O)Oc2c(C)c(C)c3c(c2C)CC[C@@](C)(CCC[C@H](C)CCC[C@H](C)CCCC(C)C)O3)C(C)(C)CCC1
[1]
  Potency: inactive
[2]
  Potency: inactive
[14]
  Potency: inactive
[4]
  Potency: inactive
[15]
  Potency: inactive
[16]
  Potency: inactive
[17]
  Potency: 7.5 µM (active)
[5]
  Potency: inactive
[11]
  Potency: inactive
[12]
  Potency: inactive
[6]
  Potency: inactive
[13]
  Potency: inactive
[7]
  Potency: inactive
[8]
  max activation: -1.27%
[9]
  Potency: inactive
[10]
  Potency: inactive
